Results reported in PubChem BioAssay (EPA / NIEHS).
Records with an inconclusive call do not appear. Active and inactive are the calls of the source. The calls were made as follows, unless noted: active = hit-call score of the fitted dose curve at least 0.9, where 1 is the maximum; inconclusive = response in the unintended direction; inactive = score below 0.9.

test system: not listed separately; experiment: ATG_M_06_TRANS: Attagene TRANS-FACTORIAL HepG2 Assay for M06 Transcription Factor (Internal Marker) (AID 2282983); settings: HepG2 Attagene TRANS M06 internal marker reporter
Method in brief: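 mRNA levels of a reporter transcript, quantified as FAM fluorescence on capillary electrophoresis, served as readout. HepG2 cells expressing exogenous GAL4-chimera reporter constructs were exposed for 24 h. Gain of signal over DMSO was evaluated.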

outcome, inactive:
CC1(C)[C@H](C(=O)OCc2cccc(Oc3ccccc3)c2)[C@@H]1C=C(Cl)Cl
C=CC(C)(O)CCC=C(C)CCC=C(C)C (stereo not drawn)
O=C(O)CCCCCCCCCCC(=O)O
COc1ccc(Nc2ccccc2)c(C)c1
CNCCCC12CCC(c3ccccc31)c1ccccc12
OC[C@H]1O[C@H](O[C@]2(CCl)O[C@H](CCl)[C@@H](O)[C@@H]2O)[C@H](O)[C@@H](O)[C@H]1Cl
O=C(O)c1ccc([N+](=O)[O-])cc1
COCCOCCOCCOCCOCCO
O=c1cc(-c2ccccc2)oc2cc(O)cc(O)c12
Cc1cccc(Nc2ccccc2C(=O)O)c1C
CCCCCCCCCCCCCOS(=O)(=O)O
COc1ccnc(CS(=O)c2nc3cc(OC(F)F)ccc3[nH]2)c1OC (stereo not drawn)
Cc1cccc(C)c1[N+](=O)[O-]
COCCCOc1ccnc(CS(=O)c2nc3ccccc3[nH]2)c1C (stereo not drawn)
C=CC(=O)OCC(O)COc1ccccc1 (stereo not drawn)
O=CCCc1ccccc1
c1ccc2[nH]ccc2c1
O=S(=O)(O)c1cccc2c(S(=O)(=O)O)cccc12
Nc1cccc(S(=O)(=O)c2cccc(N)c2)c1
O=C(O)CCCCC1CCSS1 (stereo not drawn)
CC(=O)C(C)=O
CCCCOCCOCCSC#N
NC(N)=NC(=O)c1nc(Cl)c(N)nc1N
O=Cc1ccc(F)cc1
COC(=O)Cc1cccc2ccccc12
CC(C)c1cccc(O)c1

test system: not listed separately; experiment: ATG_M_32_TRANS: Attagene TRANS-FACTORIAL HepG2 Assay for M32 Transcription Factor (Internal Marker) (AID 2282984); settings: HepG2 Attagene TRANS M32 internal marker reporter;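 also: transcript level of a background control reporter unit measured by RT-PCR and capillary electrophoresis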
Method in brief: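 Internal-marker readout from a multiplexed transcription reporter panel. HepG2 cells were transfected with GAL4-UAS reporter units, treated 24 hours, and reporter transcript levels determined by fluorescence after RT-PCR and capillary separation.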

outcome, inactive:
CC1(C)[C@H](C(=O)OCc2cccc(Oc3ccccc3)c2)[C@@H]1C=C(Cl)Cl
Clc1ccc(Cl)c(Cl)c1Cl
O=C(O)c1ccc([N+](=O)[O-])cc1
O=C(O)CCSCCC(=O)O
O=c1cc(-c2ccccc2)oc2cc(O)cc(O)c12
Cc1cccc(Nc2ccccc2C(=O)O)c1C
CC(C)(CO)[N+](=O)[O-]
O=C1OC2(c3cc(Br)c(O)c(Br)c3Oc3c2cc(Br)c(O)c3Br)c2c(Cl)c(Cl)c(Cl)c(Cl)c21
Cc1cccc(C)c1[N+](=O)[O-]
COCCCOc1ccnc(CS(=O)c2nc3ccccc3[nH]2)c1C (stereo not drawn)
O=CCCc1ccccc1
CCOC(=S)SSC(=S)OCC
CCCCOCCOCCSC#N
NC(N)=NC(=O)c1nc(Cl)c(N)nc1N
CCC(C)CCCC(C)(C)O (stereo not drawn)
O=Cc1ccc(F)cc1
CC(C)c1cccc(O)c1

molecular target: Nuclear receptor subfamily 4 group A member 2 (Homo sapiens) (UniProt P43354); experiment: ATG_NURR1_TRANS: Attagene TRANS-FACTORIAL HepG2 Assay for human Nuclear Receptor Related Protein 1 (NURR1) (AID 2282985); settings: HepG2 Attagene TRANS reporter, mRNA readout
Method in brief: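 Endpoint: reporter mRNA increase relative to DMSO. HepG2 cells transfected with reporter units, treated 24 h; RNA processed by RT-PCR, labelling, HpaI digestion and capillary electrophoresis.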

Nuclear receptor subfamily 4 group A member 2 (Homo sapiens), sequence (P43354 whole entry, looked up): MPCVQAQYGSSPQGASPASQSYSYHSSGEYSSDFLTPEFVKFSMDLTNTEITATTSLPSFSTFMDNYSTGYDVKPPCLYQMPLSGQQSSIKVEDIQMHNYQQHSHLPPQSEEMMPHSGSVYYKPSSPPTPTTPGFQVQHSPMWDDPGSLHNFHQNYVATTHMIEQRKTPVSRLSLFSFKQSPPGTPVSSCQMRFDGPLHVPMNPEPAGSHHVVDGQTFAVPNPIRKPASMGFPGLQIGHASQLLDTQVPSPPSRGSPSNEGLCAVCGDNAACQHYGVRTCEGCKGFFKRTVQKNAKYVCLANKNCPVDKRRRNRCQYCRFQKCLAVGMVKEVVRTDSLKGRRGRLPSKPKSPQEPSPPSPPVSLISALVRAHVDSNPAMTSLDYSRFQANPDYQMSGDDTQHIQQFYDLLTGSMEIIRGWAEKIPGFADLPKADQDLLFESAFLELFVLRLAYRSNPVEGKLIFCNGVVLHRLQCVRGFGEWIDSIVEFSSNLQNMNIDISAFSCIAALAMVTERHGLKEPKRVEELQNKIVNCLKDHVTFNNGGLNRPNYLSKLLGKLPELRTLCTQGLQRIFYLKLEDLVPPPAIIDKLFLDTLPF

outcome, inactive:
O=C(O)CCCCCCCCCCC(=O)O
Clc1ccc(Cl)c(Cl)c1Cl
COCCOCCOCCOCCOCCO
O=c1cc(-c2ccccc2)oc2cc(O)cc(O)c12
Cc1cccc(Nc2ccccc2C(=O)O)c1C
CCCCCCCCCCCCCOS(=O)(=O)O
COc1ccnc(CS(=O)c2nc3cc(OC(F)F)ccc3[nH]2)c1OC (stereo not drawn)
CN1Cc2c(N)cccc2C(c2ccccc2)C1 (stereo not drawn)
CCCCN
CC(C)(CO)[N+](=O)[O-]
O=C1OC2(c3cc(Br)c(O)c(Br)c3Oc3c2cc(Br)c(O)c3Br)c2c(Cl)c(Cl)c(Cl)c(Cl)c21
C=CC(=O)OCC(O)COc1ccccc1 (stereo not drawn)
c1ccc2[nH]ccc2c1
O=C(O)CCCCC1CCSS1 (stereo not drawn)
O=Cc1ccc(F)cc1
CC(C)c1cccc(O)c1

AC50, active:
COc1ccc(Nc2ccccc2)c(C)c1 143 µM

molecular target: Transcriptional activator Myb (Homo sapiens) (UniProt P10242); experiment: ATG_Myb_CIS: Attagene CIS-FACTORIAL HepG2 Assay for human Myeloblastosis (Myb) Proto-Oncogene Transcription Factor (AID 2282986; active = hit-call score of the fitted dose curve at least 0.9, where 1 is the maximum; inactive = score below 0.9); settings: HepG2 Attagene CIS-FACTORIAL Myb reporter transcription; actives raise or lower the signal
Method in brief: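 After 24 h of compound dosing, total RNA from transfected HepG2 cells is reverse-transcribed and the reporter sequences amplified, labeled and separated by capillary electrophoresis. Values come from bidirectional fitting against DMSO.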

Transcriptional activator Myb (Homo sapiens), sequence (P10242 whole entry, looked up): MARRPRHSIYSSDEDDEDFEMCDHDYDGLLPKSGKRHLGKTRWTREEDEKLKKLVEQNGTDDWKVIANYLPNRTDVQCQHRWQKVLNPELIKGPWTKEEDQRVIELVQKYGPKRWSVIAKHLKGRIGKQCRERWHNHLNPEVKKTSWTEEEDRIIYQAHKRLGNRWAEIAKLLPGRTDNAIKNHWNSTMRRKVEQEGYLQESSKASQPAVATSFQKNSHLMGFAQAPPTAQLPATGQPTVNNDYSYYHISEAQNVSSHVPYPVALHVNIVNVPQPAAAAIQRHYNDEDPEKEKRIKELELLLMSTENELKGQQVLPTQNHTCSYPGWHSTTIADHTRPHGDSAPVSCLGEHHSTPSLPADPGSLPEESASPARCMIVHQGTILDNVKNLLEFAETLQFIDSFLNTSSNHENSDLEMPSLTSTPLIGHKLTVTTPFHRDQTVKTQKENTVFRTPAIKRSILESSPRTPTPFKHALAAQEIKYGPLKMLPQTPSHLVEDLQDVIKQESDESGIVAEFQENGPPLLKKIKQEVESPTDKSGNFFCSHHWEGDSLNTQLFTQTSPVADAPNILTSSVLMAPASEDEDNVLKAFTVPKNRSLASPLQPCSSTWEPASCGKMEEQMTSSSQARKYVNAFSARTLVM

outcome, inactive:
CC1(C)[C@H](C(=O)OCc2cccc(Oc3ccccc3)c2)[C@@H]1C=C(Cl)Cl
COc1ccc(Nc2ccccc2)c(C)c1
CNCCCC12CCC(c3ccccc31)c1ccccc12
Clc1ccc(Cl)c(Cl)c1Cl
OC[C@H]1O[C@H](O[C@]2(CCl)O[C@H](CCl)[C@@H](O)[C@@H]2O)[C@H](O)[C@@H](O)[C@H]1Cl
O=C(O)c1ccc([N+](=O)[O-])cc1
COCCOCCOCCOCCOCCO
O=C(O)CCSCCC(=O)O
O=c1cc(-c2ccccc2)oc2cc(O)cc(O)c12
Nc1ccc(F)c([N+](=O)[O-])c1
Cc1cccc(Nc2ccccc2C(=O)O)c1C
CCCCCCCCCCCCCOS(=O)(=O)O
COc1ccnc(CS(=O)c2nc3cc(OC(F)F)ccc3[nH]2)c1OC (stereo not drawn)
CN1Cc2c(N)cccc2C(c2ccccc2)C1 (stereo not drawn)
CCCCN
CC(C)(CO)[N+](=O)[O-]
Cc1cccc(C)c1[N+](=O)[O-]
CCO[Si](CCCS)(OCC)OCC
COCCCOc1ccnc(CS(=O)c2nc3ccccc3[nH]2)c1C (stereo not drawn)
c1ccc2[nH]ccc2c1
O=S(=O)(O)c1cccc2c(S(=O)(=O)O)cccc12
CCOC(=S)SSC(=S)OCC
Nc1cccc(S(=O)(=O)c2cccc(N)c2)c1
O=C(O)CCCCC1CCSS1 (stereo not drawn)
CC(=O)C(C)=O
NCCOCCO
CCCCOCCOCCSC#N
NC(N)=NC(=O)c1nc(Cl)c(N)nc1N
CCC(C)CCCC(C)(C)O (stereo not drawn)
O=Cc1ccc(F)cc1
COC(=O)Cc1cccc2ccccc12
CC(C)c1cccc(O)c1

AC50, active:
C=CC(C)(O)CCC=C(C)CCC=C(C)C (stereo not drawn) 163 µM
